The source made the active and inactive calls. The calls were made as follows: active = hit-call score of the fitted dose curve at least 0.9, where 1 is the maximum; inactive = score below 0.9.
Molecular target: Hepatocyte nuclear factor 6 (Homo sapiens) (UniProt Q9UBC0)
Assay: ATG_HNF6_CIS: Attagene CIS-FACTORIAL HepG2 Assay for human Hepatocyte Nuclear Factor 6 (HNF6) (AID 2282952)
Details: HepG2 Attagene cis-factorial HNF6 reporter transcription; actives raise or lower the signal
Experimental: ATG_CIS is a cell-based, multiplexed-readout assay that uses HepG2, a human liver cell line, with measurements taken at 24 hours after chemical dosing in a 24-well plate.ATG_HNF6_CIS is one of 52 assay component(s) measured or calculated from the ATG_CIS assay. It is designed to make measurements of mRNA induction, a form of inducible reporter, as detected with fluorescence intensity signals by Reverse transcription polymerase chain reaction (RT-PCR) and Capillary electrophoresis technology.Data from the assay component ATG_HNF6_CIS was analyzed into 1 assay endpoint. This assay endpoint, ATG_HNF6_CIS, was analyzed with bidirectional fitting relative to DMSO as the negative control and baseline of activity. Using a type of inducible reporter, measures of mRNA for gain or loss-of-signal activity can be used to understand the reporter gene at the transcription factor-level as they relate to the gene ONECUT1. Furthermore, this assay endpoint can be referred to as a primary readout, because this assay has produced multiple assay endpoints where this one serves a reporter gene function. To generalize the intended target to other relatable targets, this assay endpoint is annotated to the dna binding intended target family, where the subfamily is homeobox protein.
Human liver HepG2 cells are transiently transfected with multiple reporter transcription units (MRTUs) in 6-well plates using FuGene 6 reagent (Roche; 3 ml FuGene/1 mg DNA). The MRTU constructs are regulated by a cis-regulating element (promoter). […] A major difference between the CIS and TRANS system is that in CIS activities of endogenous TFs are measured, whereas the TRANS assay evaluates changes in activities of exogenous, chimeric NR-Gal4 proteins. […] At the end of 24 hour incubation, total RNA was isolated using TriZol reagent (Invitrogen). The isolated RNA is then reverse-transcribed using oligo(dT) primer and Mo-MLV reverse transcriptase (Invitrogen) with DNAse I (Ambion) treatment for 30 min. The one-tenth of the produced cDNA was amplified by PCR using Taq DNA polymerase (Invitrogen) and two reporter sequence-specific primers. The PCR products were fluorescently labeled by primer extension with 6-arboxyfluorescein (6-FAM) 5'-labeled reporter sequence-specific primer (2 min at 95 C, 20 s at 68 C and 10 min at 72 C) and these products were digested with 5U of HpaI (New England Biolabs) for 2h at 37 C. The fragments were purified using Qiaquick PCR columns (Qiagen), analyzed on an ABI 3130xL genetic analyzer (Applied Biosystems) with peak positions identified by using a set of X-rhodamine (ROX)-labeled MapMarker1000 molecular weight standards (BioVentures). The raw capillary electrophoresis data was processed using Attagraph software (Attagene).

Chain of Hepatocyte nuclear factor 6 (Homo sapiens) (Q9UBC0 whole entry, looked up): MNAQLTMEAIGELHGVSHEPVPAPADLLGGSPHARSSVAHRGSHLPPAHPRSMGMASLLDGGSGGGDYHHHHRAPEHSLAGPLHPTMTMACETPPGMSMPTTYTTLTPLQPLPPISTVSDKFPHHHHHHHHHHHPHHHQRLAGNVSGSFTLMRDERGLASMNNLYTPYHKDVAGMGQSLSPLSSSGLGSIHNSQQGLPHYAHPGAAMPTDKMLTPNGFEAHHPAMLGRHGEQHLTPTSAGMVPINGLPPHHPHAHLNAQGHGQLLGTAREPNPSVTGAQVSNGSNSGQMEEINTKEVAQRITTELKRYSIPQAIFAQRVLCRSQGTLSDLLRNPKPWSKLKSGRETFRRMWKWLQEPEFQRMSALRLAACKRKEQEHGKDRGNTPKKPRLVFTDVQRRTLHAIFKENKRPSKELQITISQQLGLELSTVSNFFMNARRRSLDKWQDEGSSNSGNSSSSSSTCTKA

| Compound | outcome |
| --- | --- |
| CC(=O)/C=C/C1C(C)=CCCC1(C)C (stereo not given) | inactive |
| CN(C)Cc1cc(CN(C)C)c(O)c(CN(C)C)c1 | inactive |
| C=Cc1ccc(OC(C)=O)cc1 | inactive |
| CC(C)=NNC(N)=S | inactive |
| CCC(C)c1ccccc1 (stereo not given) | inactive |
| O=C(O)c1cc(O)c2ccccc2c1O | inactive |
| CCCCC/C=C\C/C=C\CCCCCCCC(=O)O | inactive |
| CCCCC(CC)COC(=O)/C=C/c1ccc(OC)cc1 (stereo not given) | inactive |
| CC1(C)C(=O)N(CO)C(=O)N1CO | inactive |
| CCOC(=O)/C=C\C(=O)OCC | inactive |
| CCCCCC1=CCCC1=O | inactive |
| CCC1COC(=O)O1 (stereo not given) | inactive |
| O=C1c2ccccc2C(=O)c2cc(S(=O)(=O)O)ccc21 | inactive |
| CCc1cccc(C)c1N(C(=O)CS(=O)(=O)O)C(C)COC (stereo not given) | inactive |
| CC(=O)C(C)C | inactive |
| CC(C)c1cccc(C(C)C)c1N | inactive |
| NC(=O)Nc1ccccc1 | inactive |
| COC(Cc1ccccc1)OC | inactive |
| CC(=O)c1ccc(S(=O)(=O)NC(=O)NC2CCCCC2)cc1 | inactive |
| CC(C=O)c1ccccc1 (stereo not given) | inactive |

| Compound | outcome |
| --- | --- |
| Nc1ccc(Cl)c(N)c1 | inactive |
| CC/C=C\C/C=C\C/C=C\CCCCCCCC(=O)OC | inactive |
| CCCCCCCC(=O)OCC(COC(=O)CCCCCCC)OC(=O)CCCCCCC | inactive |
| O=C(O)/C=C/c1ccccc1 | inactive |
| C=CC(=O)OCCCCCCCCCC | inactive |
| CCCCNS(=O)(=O)c1ccccc1 | inactive |
| Cc1c[nH]c(=O)[nH]c1=O | inactive |
| COc1nccnc1CC(C)C | inactive |
| CC(=O)OC(C)c1ccccc1 (stereo not given) | inactive |
| CCOC(=O)c1ccccc1C | inactive |
| CCC(=O)C1CC(C(C)C)CC=C1C (stereo not given) | inactive |
| Cc1cc(=O)[nH]c(=O)[nH]1 | inactive |
| c1ccc2cnccc2c1 | inactive |
| Cc1c(O)cccc1O | inactive |
| CCCC(CC)c1ccccc1 (stereo not given) | inactive |
| CCCCCCCCCCCCC | inactive |
| COC(=O)c1ccc(C(=O)OC)c(C(=O)OC)c1 | inactive |
| CC=C(C)C=CC=C(C)C | inactive |
| CC(C)c1ccc(O)c(C(C)C)c1 | inactive |
| N=C1C=CC(=C(c2ccc(N)cc2)c2ccc(N)cc2)C=C1 | inactive |
